Results on 61 molecules are retold here after ChEMBL document CHEMBL3988442, “University of Dundee, Small-Polar-MMV Screening Library” (2021).

About 13,000 (27%) of roughly 48,000 compounds showed an effect of 50% or more. This is one part of the list.

In this assay the test system is Wolbachia pipientis. The assay can be described thus: Anti-Wolbachia Cell-Based Screen. The format is functional. The arrangement: scale not given: in the data most compounds retested in dose-response had high values. The conditions noted are these: 5 µM.
As to `N#Cc1cccc(S(=O)(=O)NC(=O)COC2CCCC2)c1`, the “Percent Effect” value is 4.791%. `CCOc1cc(/C=C/c2ncc(C(=O)O)s2)cc(Br)c1O`: the “Percent Effect” value was 111.7%. Regarding `c1cc(-c2nnn3c2COC(CNCC2CCOCC2)C3)ccn1` (stereo unspecified), the “Percent Effect” value is -54.53%. The value for `O=C(c1cnc(COc2ccccc2)nc1O)N1CCOCC1` was 1.405%; that for `Cn1cccc1C(=O)N1CCc2ccc(=O)n(C)c2CC1` was 85.33%; that for `CCC(CC)CN1C[C@@H]2OCCN(Cc3cnn(C)c3)[C@@H]2C1` was -7.114%.

Consider `c1ccc(CCN2CCCC(c3noc(C4CC4)n3)C2)cc1` (stereo unspecified), for which the “Percent Effect” value is -7.15%. The value for `O=C(O)CCc1nc2nccc(-c3ccc(F)cc3)n2n1` was 119.2%; that for `Nc1ncc(-c2ccc(NC(=O)[C@@H]3CCCCN3)cc2)cn1` was 109.3%; that for `CN1CCOC(CN(C(=O)CCc2cnn(C)c2)c2nccs2)C1` (stereo unspecified) was 107%. The value for `O=C1CCC(=O)N1c1nn(Cc2cccc(F)c2)cc1Cl` was 81.78%. The value for `Cc1cc(=O)[nH]c(NCCNC(=O)CN2CCCCCC2)n1` was 0.3352%.

As for `COc1cc(CNc2nc(C(F)(F)F)no2)cc(OC)c1OC`, the “Percent Effect” value amounted to 5.574%. Take `CS(=O)(=O)C1CCN(S(=O)(=O)Cc2cccc(F)c2)CC1`: the “Percent Effect” value is -8.016%. The value for `CCCNC(=O)C(C)n1cc(Br)cn1` (stereo unspecified) was -2.063%; that for `CNC(=O)c1ccccc1-c1ccc(S(C)(=O)=O)cc1` was 101.9%; that for `NCc1ccnc(Oc2ccc(F)cc2)c1` was 111.3%. Next, `Cn1cc(CN2CCc3c(COCc4ccncc4)cncc3C2)cn1`: 11%. Regarding `Cc1cnn(C2CN(Cc3noc(C4CC4)n3)C2)c1`, the “Percent Effect” value is -0.9556%. Next, `Cc1ccc(CN(C(=O)NCCNC(=O)c2cccnc2)C(C)C)o1`: -0.6443%; `CCOc1ccc(NC2CCN(CC(F)(F)F)C2=O)cc1C` (stereo unspecified): -0.2214%. The value for `CN1CC(C(=O)NCc2cccnc2OCc2ccccc2)CC1=O` (stereo unspecified) was 10.22%; that for `CCNC(=O)N1CCN(Cc2nc3ccccc3[nH]2)[C@@H]2CS(=O)(=O)C[C@@H]21` was 3.535%. Next, `CNCC[C@H]1CC(C)(C)Oc2ccc(OCC3CC3)cc21`: 114.8%; `COc1cc(C(=O)NCC2CC2)nc2c(C)cc(F)cc12`: 82.93%; `O=C(O)C(F)(F)F.O=C(c1cscn1)N1C[C@H]2CCCC(OCc3cccnc3)[C@H]2C1` (stereo partly specified): -12.9%.

Regarding `Cc1nc[nH]c1-c1nccn1CCN1CCOC1=O`, the “Percent Effect” value is listed as 102.9%. Take `Cc1c[nH]nc1C1CCCN1Cc1ccncc1` (stereo unspecified): the “Percent Effect” value worked out at 100.6%. Next, `CNC(=O)c1cc(-c2ccccc2OC)[nH]n1`: 118.3%; `CC(C)=CCn1ncc(N2CCOCC2)cc1=O`: 1.937%; `Cc1ccc2cc(C(=O)N3CCCCC3c3nc[nH]n3)ccc2n1` (stereo unspecified): -6.785%. The value for `O=C(NCc1ccccc1CN1CCC(O)CC1)Nc1ccccc1` was 6.714%; that for `Cc1cc(NC(=O)N(CC2CCOC2)C2CC2)no1` (stereo unspecified) was -8.865%.

For `Cc1cccc(CN2C[C@@H]3CN(C(=O)c4ccnnc4)C[C@@H]3C2=O)c1`, the “Percent Effect” value came out at -7.292%. Next, `Cc1cnn(CC2CN(CC(=O)NCc3ccccn3)CCO2)c1` (stereo unspecified): -0.3283%. The value for `CN1CCCc2cc(NC(=O)N3CCOC(C(N)=O)C3)ccc21` (stereo unspecified) was -7.642%.

For `O=C(CCCc1nc2ccccc2[nH]1)N1CCCC1c1ccncc1` (stereo unspecified), the “Percent Effect” value is listed as 8.641%. The value for `CC(C)(C)C(N)c1nc(-c2nnc[nH]2)no1` (stereo unspecified) was -10.11%; that for `CC1CCN(C(=O)Cc2ccc(S(=O)(=O)C(F)F)cc2)CC1` was 3.078%. Consider `OCCc1cc(CC2(NCc3ccncc3)COC2)no1`, for which the “Percent Effect” value is 9.116%. In the case of `CC(C)N1CCCC(C(=O)NC(C)(C)c2nnc(N)s2)C1` (stereo unspecified), the “Percent Effect” value was -13.81%. Take `COc1ccc(-n2ccc(C(=O)N(C)C(C)C3(C)CC3)n2)cc1` (stereo unspecified): the “Percent Effect” value was 114.7%. In the case of `C[C@H](CCO)NS(=O)(=O)c1ccc(Br)cn1`, the “Percent Effect” value is 0.586%. For `O=C(N1CCCC1)N1CCN(c2ccc(Cl)nn2)C(=O)C1`, the “Percent Effect” value was 104%. As to `O=C(O)C(F)(F)F.O=C(c1ncccn1)N1C[C@H]2CCC[C@@]2(COCc2ccncc2)C1`, the “Percent Effect” value was 6.096%. The value for `O=C(CS(=O)(=O)Cc1cccc(Br)c1)Nc1cn[nH]c1` was 6.351%. Next, `CC(C)c1cc(C(=O)N(Cc2ccncc2)CC2CCCO2)no1` (stereo unspecified): 4.129%; `CCn1nc(C)c(CNC(=O)C2COc3ccccc3C2)c1C` (stereo unspecified): -10.56%. Next, `COc1ccc([C@@H]2CN(Cc3ccncc3)C[C@H]2c2cc[nH]n2)cc1.O=C(O)CC(O)(CC(=O)O)C(=O)O`: 69.64%; `FC(F)c1nnc2ccc(N3CCC4(CCCCC4)C3)nn12`: -13.07%. `CNc1ccc(CC2CCCN(C(=O)c3cncnc3C)C2)nn1` (stereo unspecified): the “Percent Effect” value is -8.103%. Consider `CCS(=O)(=O)N1CCC2(CCCN(c3ncc(F)cn3)C2)C1` (stereo unspecified), for which the “Percent Effect” value is given as -3.984%. The value for `CCn1nnc2c1CCN(S(C)(=O)=O)C2COCc1ccccc1` (stereo unspecified) was -2.948%. For the molecule `Cc1oc(NC(=O)C(C)N2CCN(CCO)CC2)c(C#N)c1C` (stereo unspecified), the “Percent Effect” value is 14.13%. The value for `Cc1cccc(S(=O)(=O)NC(=O)CN(C)Cc2ccccc2)c1` was -8.063%; that for `COc1cc(S(=O)(=O)N2C[C@@H](C)[C@@](C)(O)C2)c(C)cc1C` was -12.13%; that for `CCC1(c2ccc(NS(=O)(=O)N(C)C)cc2)CCC(=O)NC1=O` (stereo unspecified) was 138.3%. Next, `O=S(=O)(NCC1CCN(CCN2CCOCC2)C1)c1ccccc1F` (stereo unspecified): 14.41%; `CCCc1nnc(NC(=O)N2CCCC2c2ccncc2)s1` (stereo unspecified): 3.484%.

As for `Cc1nccn1CCC1CCCCN1Cc1cnc(N(C)C)nc1` (stereo unspecified), the “Percent Effect” value is -18.73%. `O=C(NCc1cccnc1)C1CC(=O)N(CC2CC2)C1` (stereo unspecified): the “Percent Effect” value is 7.078%.
